Test results reported in PubChem BioAssay AID1645851 (National Center for Advancing Translational Sciences (NCATS), 2021).
Several values for one entry are separate records, joined by “and”; a condition that tells them apart may be missing. Equal values may be shown once. The whole screen tested about 140,000 compounds, of which about 1,200 (0.86%) were called active. No stated cut-off is given here; in the data, active means activity change below about -25%; inactive means the rest. Many of the other results were omitted from the sample, so actives are more common in it than they were. The source holds several records for some structures; these can differ, active in one and inactive in another.

biological target: Inositol hexakisphosphate kinase 1 (Homo sapiens) (UniProt Q92551); assay: Primary qHTS assay for small molecule inhibitors of Inositol hexaphosphate kinase 1 (IP6K1); conditions: ADP-Glo luminescence, 2 h, stronger effect = lower value; further: series mostly up to about 58 µM
Sequence (Q92551 whole entry, looked up): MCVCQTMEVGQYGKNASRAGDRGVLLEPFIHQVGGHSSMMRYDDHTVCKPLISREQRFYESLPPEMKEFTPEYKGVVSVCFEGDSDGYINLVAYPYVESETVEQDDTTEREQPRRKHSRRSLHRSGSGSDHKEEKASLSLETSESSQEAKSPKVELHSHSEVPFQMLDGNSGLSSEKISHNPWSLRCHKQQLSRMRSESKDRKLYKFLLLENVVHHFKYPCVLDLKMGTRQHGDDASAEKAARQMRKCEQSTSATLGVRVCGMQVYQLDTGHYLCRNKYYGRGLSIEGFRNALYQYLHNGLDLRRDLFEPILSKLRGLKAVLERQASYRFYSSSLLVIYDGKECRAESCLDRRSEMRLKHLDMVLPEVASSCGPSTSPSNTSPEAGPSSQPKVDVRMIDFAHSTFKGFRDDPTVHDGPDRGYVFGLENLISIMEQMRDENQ
In short: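 ADP-Glo luminescence measures ADP made by human IP6K1 during a 2 h RT reaction with ATP/IP6 (mix at 1.3 mM/130 uM); top library doses 57.5 and 19.1 uM final.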
On the % scale 0 is the no-effect control and ±100 the full control effect.

SMILES | activity change
O=C(NCC1CCCCC1)[C@@H]1CCCN1c1ccnc2ccnn12 | -2.98% (inactive)
CCc1ccccc1NC(=O)c1ccc(F)c(S(=O)(=O)NC2CCCCCC2)c1 | 15.5% (inactive)
COc1ccccc1N1CCCc2ncc(C(=O)N3CCCC[C@@H]3c3ccccc3)cc21 | -3.23% (inactive)
CC(C)NC(=O)N1CCN(c2ccc3nnc(C4CC4)n3n2)CC1 | 5.65% (inactive)
COc1ccccc1N1CCN(S(=O)(=O)CCNC(=O)COc2ccc(F)cc2)CC1 | -44.5% (active)
CCOC(=O)c1ccc(NC(=O)CCS(=O)(=O)c2ccc3c(c2)oc(=O)n3C)cc1 | 9.62% (inactive)
CCCC(C)N1CC2(CCN(C(=O)c3csc(C(C)C)n3)CC2)OC1=O (configuration not stated) | 4.73% (inactive)
O=c1ncn(Cc2ccccc2)c2ccc(-c3ccoc3)nc12 | -29% (active)
O=C(NC1CCN(c2nccc(Nc3ccccc3Cl)n2)CC1)c1ccccn1 | 0.678% (inactive)
CCOC(=O)c1scc(-c2ccccc2)c1S(=O)(=O)Nc1ccccc1F | -14.6% (inactive)
O=C(NCc1ccc(F)cc1)C1CCN(c2nccc(Nc3ccccc3F)n2)CC1 | 18.1% (inactive)
COc1ccc(OC2CN(CC3CCCCC3)C2)cc1 | -18% (inactive)
Cc1cn2nc(C(=O)Nc3cc(F)cc(F)c3)cc2c(N(C)Cc2ccccc2)n1 | -5.8% (inactive)
COc1ccccc1-c1ccc(CN2CCC(NC(=O)c3ccc(Cl)nc3)C2)cc1 (configuration not stated) | 8.29% (inactive)
Cn1ncc2c(C(=O)NCc3ccc(Cl)cc3)cc(-c3ccc(F)cc3)nc21 | 11.6% (inactive)
O=C(NCc1ccco1)C1c2ccccc2C(=O)N(C2CCCC2)C12CCCCC2 (configuration not stated) | -8.07% (inactive)
O=C(c1cccc(OC2CN(Cc3nccs3)C2)c1)N1CCOCC1 | -3.36% (inactive)
COc1ccccc1NC(=O)C1=C(C)Nc2ncnn2C1c1sccc1C (configuration not stated) | -0.661% (inactive)
O=C(c1ccc(Cl)cc1)N1CCCC(n2cc(-c3nc(-c4ccccc4)no3)nn2)C1 (configuration not stated) | 5.18% (inactive)
COc1ccc(C2Cn3nnc(C(=O)N4CCN(C(=O)c5ccc(C)cc5C)CC4)c3CO2)cc1 (configuration not stated) | -25.2% (active)
CCc1ccc(NC(=O)c2cc(S(=O)(=O)NC3CCCCCC3)ccc2F)cc1 | -6.25% (inactive)
CCOc1ccccc1NC(=O)CN1C(=O)C(c2ccccc2)=NC12CCCC2 | 7.82% (inactive)

SMILES | activity change
N#CC1CCN(C(=O)c2ccc3nnc(Cc4ccco4)n3c2)CC1 | 2.16% (inactive)
CCOc1cccc2c1OC[C@@H]1CN(CCOC)C(=O)CCN(C(=O)c3ccccc3OC)[C@H]21 | -8.59% (inactive)
Cc1ccccc1Cc1c(C)nc2c(C(=O)N3CCc4c(c(-c5nncn5C)nn4C)C3)cnn2c1C | 9.9% (inactive)
CC(=O)N1CCN(c2ccc3nnc(-c4ccc(C)cn4)n3n2)CC1 | -10.9% (inactive)
O=S(=O)(N[C@@H]1CCOC[C@H]1Oc1ccccn1)c1ccc(Cl)s1 | -5.56% (inactive)
O=c1cc(N2CCOCC2)oc2c(NCc3ccncc3)nccc12 | -7.16% (inactive)
O=C(NCc1ccc(F)c(F)c1)C1CCCN(Cc2cccc(-c3cccs3)c2)C1 (configuration not stated) | 0.462% (inactive)
Cc1ccc(C2(O)CCN(c3nccc(CCC(F)(F)F)n3)CC2)nc1 | -3.3% (inactive)
COc1cc(NC(=O)Nc2cccc(CNC(=O)O[C@H]3CCOC3)c2)ccc1-c1cnco1 | -31.9% (active)
COc1ccc(C2Cn3nnc(C(=O)N4CCN(C(=O)c5cccc(Cl)c5)CC4)c3CO2)cc1 (configuration not stated) | 2.61% (inactive)
CC1=C[C@@H](CNC(C)C)[C@H](C(C)C)C[C@H]1Cc1nnc(-c2ccc(N(C)C)cc2)o1 | -0.243% (inactive)
CCOC(=O)c1cc2c(=O)n3ccccc3nc2n(CC2CCCO2)c1=NC(=O)c1ccc(C(C)(C)C)cc1 (configuration not stated) | -2.99% (inactive)
COc1ccc(CNC(=O)[C@@H](C)C2CC[C@@]3(C)CC[C@H](NC(=O)c4ccc(C#N)cc4)[C@@H](C)[C@@H]3[C@H]2O)cc1 (some centres not stated) | -11.9% (inactive)
Cc1ccc(-c2onc(C)c2C)cc1S(=O)(=O)Nc1ccccn1 | -25.5% (active)
CCOC(=O)c1ccc(CSc2nnc3cc(C)c4ccccc4n23)cc1 | -36.2% (active)
Cc1ccc(CNC(=O)CCc2c(C)nc3c(c(C)nn3-c3ccccc3)c2C)cc1 | -26.3% (active)
COc1cccc(Nc2n[nH]c(C(O)c3cccc(C(F)(F)F)c3)n2)c1 (configuration not stated) | -3.83% (inactive)
COc1ccc(-c2onc(C)c2C)cc1S(=O)(=O)NCc1cccs1 | 41.7% (inactive)
COc1ccc(N2CC(c3noc(-c4cc(OC)c(OC)c(OC)c4)n3)CC2=O)cc1 (configuration not stated) | 12.4% (inactive)
COc1cccc(CN2CCOC[C@H](Oc3ccccc3)C2)c1 | 7.17% (inactive)
CCc1ccc(CN(C)C(=O)c2ccc3oc(-c4cccc(F)c4)nc3c2)nc1 | 12.9% (inactive)
O=C(Nc1cccc(-c2nc3ccccc3o2)c1)c1cccc(Br)c1 | 18.7% (inactive)

SMILES | activity change
Cc1cccc(N2CCN(c3ccc(C(=O)O)cc3NC(=O)c3ccccc3F)CC2C)c1 (configuration not stated) | -32.2% (active)
Cc1noc(C)c1-c1nccc2c(=O)cc(N3CCOCC3)oc12 | -13.2% (inactive)
CCCn1c(C)cnc1C1CCN(S(C)(=O)=O)C1 (configuration not stated) | 2.78% (inactive)
CCn1nc(CNC(=O)C2CCC(=O)N(C3CCCC3)C2)c2ccccc21 (configuration not stated) | -2.6% (inactive)
CN1CC(=O)N(C2CCC2)Cc2c(NCC(C)(C)C)ncnc21 | 15.1% (inactive)
Cc1ccc(C)c(NC(=O)C2CCCN(S(=O)(=O)c3cn(C)cn3)C2)c1 (configuration not stated) | 5.66% (inactive)
CCc1ccc(N2C(=O)CN(S(=O)(=O)CC)CC2(C)C(=O)NC2CCCCC2)cc1 (configuration not stated) | -13.3% (inactive)
Cc1n[nH]c(C)c1CNC(=O)C1Cn2cccc2C(=O)N1Cc1ccccc1 (configuration not stated) | -3.14% (inactive)
COc1ccc(-c2nc3ccncc3[nH]2)cc1 | -18.1% (inactive) and -33.5% (active)
O=C(NCCc1ccccc1F)c1ccc2nnc(-c3ccc(F)cc3)n2c1 | 1.1% (inactive)
CN(C)CC1(O)CCC2(CCN(C(=O)c3ccc4ccccc4n3)CC2)CC1 | -13.2% (inactive)
COC(=O)NC1CCCN(c2ccc3nnc(-c4ccccc4)n3n2)C1 (configuration not stated) | -6.13% (inactive)
O=C1CCC2(C(=O)NCCCN3CCCC3)CCC=C2N1C1CCCC1 (configuration not stated) | 9.28% (inactive)
Cc1ccc(-c2cc(C(=O)Oc3ccccc3Cl)no2)cc1C | -29.7% (active)
O=Cc1cccc(-c2cc(F)cc(F)c2)c1 | -5.81% (inactive)
c1cc(-c2nc3ccncc3[nH]2)ccn1 | 3.83% (inactive) and 13.8% (inactive)
O=C(Cc1cccc(F)c1)N1CCC[C@H]1c1nc(-c2ccc(F)cc2)n[nH]1 | 21.1% (inactive)
CC1(c2ccccc2)N(Cc2ccccc2F)C(=O)OC12CCN(Cc1cccc(O)c1)CC2 (configuration not stated) | -6.41% (inactive)
O=C(NCc1ccccc1)c1ccc2nc(-c3ccnc(Cl)c3)oc2c1 | -0.193% (inactive)
COc1ccc(-c2ccc3ncc(Nc4cc(F)cc(N5CCOCC5)c4)n3n2)cn1 | -29.7% (active)
O=C(OCCN1CCOCC1)c1cccnc1Nc1cccc(C(F)(F)F)c1 | -58.6% (active)
C(=C\c1ccccc1)/CN1CCN(c2nccc(-c3cccnc3)n2)CC1 | -36.7% (active)

SMILES | activity change
CCOC(=O)[C@@H]1[C@@H](O)C(=O)N(Cc2ccccc2)C12CCN(C(=O)c1cc3ccccc3s1)CC2 | 14.8% (inactive)
Cc1cccc(C(=O)N2CCC3(CC2)CC(c2ccccc2)CN(C)C3)n1 (configuration not stated) | -35.9% (active)
COc1ccc(Cl)cc1-c1ccc2c(c1)C(=O)N1CCN(C(=O)CSC)C[C@@H]1C(=O)N2 | -8.89% (inactive)
Cc1cccc(-n2ncc(C(=O)N3CCc4ccccc4C3)c2C2CCN(C(=O)OC(C)(C)C)CC2)c1 | 32.7% (inactive)
Cc1ccc(NC(=O)c2cc(S(=O)(=O)NCCC3=CCCCC3)ccc2F)cc1C | -26.3% (active)
O=C(NC1CCN(Cc2ccccc2)CC1)c1ccc(Cn2c(=O)c3ccccc3n(Cc3cccc(F)c3)c2=O)cc1 | 6.69% (inactive)
COc1ccc(OCC2CN(Cc3cccc(F)c3)[S+](=O)([O-])c3cccnc3O2)cc1 (configuration not stated) | 0.413% (inactive)
COc1ccc(-n2nc(C3CCN(Cc4ccccn4)CC3)[nH]c2=O)cc1 | 7.19% (inactive)
Cc1cc(=O)n(CC(=O)NCCc2ccc(Cl)cc2)c(N2CCc3ccccc3C2)n1 | 19.5% (inactive)
CN(C)C(=O)c1ccc2oc(-c3ccnc(Cl)c3)nc2c1 | -35.6% (active)
O=C(c1ccccc1Cl)N1CCN(C(=O)c2nc3cccnc3n(Cc3ccccc3)c2=O)CC1 | -2.58% (inactive)
CCOC(=O)c1cc(-c2ccc(OC)c(S(=O)(=O)Nc3ccc(OC)cc3OC)c2)on1 | 1.78% (inactive)
O=c1c2nc(-c3ccccc3)ccc2ncn1Cc1ccccc1 | 5.89% (inactive)
COc1ccccc1-c1ccc(CN2CCC(NC(=O)c3ccncc3)C2)cc1 (configuration not stated) | 24.3% (inactive)
Cc1ccc(NC(=O)c2nc(S(=O)(=O)Cc3cccc(C)c3)ncc2Cl)cc1 | -17.5% (inactive)
COCCO[C@H]1C(=O)N(C2CCN(C(=O)c3ccsc3)CC2)[C@H]1c1ccncc1 | 6.99% (inactive)
CCN(CC)CCNC(=O)C12CCCC=C1N(Cc1ccccc1)C(=O)CC2 (configuration not stated) | 7.12% (inactive)
Cn1cc(C(=O)N2CCC(C(=O)N3CCCCCCNC(=O)CC3)CC2)cn1 | -7.37% (inactive)
C(=C\c1ccccc1)/CN1CCN(c2ncncn2)CC1 | -5.21% (inactive)
CCOc1ccc(N2CC(c3nc4ccccc4n3CCOc3ccc(OC)cc3)CC2=O)cc1 (configuration not stated) | -11.8% (inactive)
O=C(C1CCCN(C(=O)C2CC2)C1)N1CCC(N2CCCC2=O)CC1 (configuration not stated) | -0.186% (inactive)
COc1ccc(-c2onc(C)c2C)cc1S(=O)(=O)NCCc1ccccc1 | 17.3% (inactive)

SMILES | activity change
CC(O)CNC(=O)c1ccc(-c2ncc3cnc(C4=CCOCC4)cn23)cc1 (configuration not stated) | -10.8% (inactive)
CCOC(=O)c1cc2c(=O)n3ccccc3nc2n(Cc2ccco2)c1=NC(=O)c1ccc(F)cc1 | -40.8% (active)
Cc1ccccc1CC(=O)N1CCCC(n2cc(-c3nc(-c4ccccc4)no3)nn2)C1 (configuration not stated) | 9.4% (inactive)
CCOc1ncccc1C(=O)N1CCN(Cc2ccccc2)CC(O)C1 (configuration not stated) | -34.4% (active)
COc1ccc(Cn2c(=O)c(C(=O)N3CCN([S+](=O)([O-])c4c(C)noc4C)CC3)nc3cccnc32)cc1 | 10.5% (inactive)
O=C(Nc1ccc(C(=O)O)c(O)c1)c1ccccc1 | 7.03% (inactive)
Cc1ccc2c(c1)N(CC(=O)NCCc1ccc(Cl)cc1)C(=O)c1cccnc1O2 | -4.44% (inactive)
CCOc1ccccc1CNC(=O)c1ccc(-n2c(C)cc3c2CCC(C)C3)cc1 (configuration not stated) | 14.3% (inactive)
COc1ccc(OCCCn2c(C3CC(=O)N(c4ccc(F)cc4)C3)nc3ccccc32)cc1 (configuration not stated) | -3.06% (inactive)
CCOC(=O)c1cc2c(=O)n3ccccc3nc2n(CC2CCCO2)c1=NC(=O)c1ccccc1F (configuration not stated) | -9.99% (inactive)
C#C[C@]1(O)CC[C@H]2[C@@H]3CCC4=CC(=O)CC[C@@H]4[C@H]3CC[C@@]21CC | 3.56% (inactive)
O=c1cc(-c2cccnc2)oc2c(-c3ccccc3O)nccc12 | -32.5% (active)
COc1ccc(-c2ccc3ncn(Cc4ccccc4)c(=O)c3n2)cc1OC | 7.2% (inactive)
COc1c(C)cnc(CN(C)C(=O)C2CC(=O)N(C3CCCC3)C2)c1C (configuration not stated) | -26.5% (active)
COc1ccc(CNC(=O)c2noc(-c3ccc(F)cc3)n2)cc1 | 7.64% (inactive)
CN(c1ccccc1)c1cc(=O)c2ccnc(Nc3cccc([S+](C)(=O)[O-])c3)c2o1 | -11.6% (inactive)
O=C(NC1CCCCCC1)C1CCCN(Cc2cccc(-c3cccs3)c2)C1 (configuration not stated) | 8.71% (inactive)
CCN1c2cc(C(=O)NCc3ccccc3C(F)(F)F)ccc2C(=O)N2CCCCCC21 (configuration not stated) | -7.94% (inactive)
O=C(c1nc(-c2cccnc2)c2cnccn12)N1CCN(c2ncccn2)CC1 | 8.68% (inactive)
